Data published in PubChem BioAssay AID588323 (National Center for Advancing Translational Sciences (NCATS), 2011).
Calls of active or inactive are those of the source. Where a call stands in place of a potency, no number is given. Calls follow the shape of the dose curve; as a rule, active = well fitted curve in the direction sought with a large enough effect; inconclusive = small, poorly fitted or top-dose-only effect, or another doubt; inactive = no such curve, though single readings can be large or run the other way.

Experiment: Confirmatory Assay to Find Inhibitors of T. brucei phosphofructokinase: Cytotoxictity in MRC5
Conditions: cell viability; Potency: MRC5 cytotoxicity; series mostly up to 46.1 µM
Text: Various species of the protozoan family Trypanosomatidae are responsible for a range of serious human diseases in tropical and subtropical areas of the world. […] Many of the disorders caused by trypanosomatids are fatal if left untreated, but most currently used drugs are inefficient and toxic.
Oxidative metabolism involving the mitochondrial tricarboxylic acid cycle and oxidative phosphorylation are repressed in these parasites, and recent RNA interference (RNAi) experiments have shown that even partial depletion of certain individual glycolytic enzymes can lead to the death of cultured parasites. One such glycolytic enzyme, phosphofructokinase (PFK), catalyzes the formation of fructose-1,6-bisphosphate (F1,6BP) and ADP from fructose-6-phosphate (F6P) and ATP, and in many metabolic circumstances makes an important contribution to the control of flux through the glycolytic pathway. As a specific glycolytic target, PFK is particularly attractive as it catalyzes the first irreversible step in glycolysis, and structural and kinetic studies have shown very substantial and essential differences from corresponding host enzymes, allowing for the discovery of parasite-selective inhibitors.
Confirmed qHTS active compounds were tested for toxicity against the MRC-5 human lung fibroblast cell lines. This line havs historically been used as representative human cells in in vitro Trypanosoma assays, and so provide a relevant surrogate for human cells in testing Tb PFK inhibitor toxicity.
NIH Chemical Genomics Center [NCGC]
NIH Molecular Libraries Probe Centers Network [MLPCN]
Assay Submitter (PI): Malcom Walkinshaw, University of Edinburg
MRC5 cells were dispensed into white solid 1536-microwell plates in 5 uL media (high glucose DMEM, 10% FBS) with a Thermo Multidrop. The plates were incubated at 37 degrees Celsius for 2 hours, and subsequently treated with compounds using the Kalypsys pin tool, delivering 23 nL of test compounds to each well. The plates were then incubated for an additional 72 hours at 37 degrees Celsius. Cytotoxicity was assessed by adding 2.5 uL of Cell-Titer Glo (Promega, Madison, WI) via Multidrop, incubating at room temperature for 10 min and reading luminescence on the Perkin Elmer ViewLux using a 1 second exposure and 1x binning. DMSO-treated cells were included as negative control, while media-only wells were used as a positive control equivalent to 100% cell toxicity for the sake of data normalization.

| Structure (SMILES) | Potency |
| --- | --- |
| O=C(Cc1ccc(Cl)c(Cl)c1)Nc1ccc(S(=O)(=O)Nc2ccc(C(=O)O)cc2)cc1 | inactive |
| Cc1cc(NS(=O)(=O)c2ccc(NC(=O)Cc3cccc(Cl)c3)cc2)no1 | inactive |
| Cc1cc(NS(=O)(=O)c2ccc(NCCc3ccc(Cl)c(Cl)c3)cc2)no1 | inactive |
| Cc1cc(NS(=O)(=O)c2ccc(NC(=O)Cc3ccccc3)cc2)no1 | inactive |
| Cc1cc(NS(=O)(=O)c2ccc(NC(=O)c3ccc(Cl)c(Cl)c3)cc2)no1 | inactive |
| Cc1cc(NS(=O)(=O)CCNC(=O)Cc2ccc(Cl)c(Cl)c2)no1 | inactive |
| CCOC(=O)c1cccc(NS(=O)(=O)c2ccc(NC(=O)Cc3ccc(Cl)c(Cl)c3)cc2)c1 | inactive |
| Cc1cc(N[S+](=O)([O-])c2ccc(NC(=O)Cc3ccc(Cl)nc3)cc2)no1 | inactive |
| Cc1cc(NS(=O)(=O)c2ccc(C(=O)NCc3ccc(Cl)c(Cl)c3)cc2)no1 | inactive |
| Cc1cc(N(C)S(=O)(=O)c2ccc(NC(=O)Cc3ccc(Cl)c(Cl)c3)cc2)no1 | 31.5 µM (active) |
| Cc1cc(N[S+](=O)([O-])c2ccc3cc(NC(=O)Cc4ccc(Cl)c(Cl)c4)ccc3c2)no1 | inactive |
| O=C(Cc1ccc(Cl)c(Cl)c1)Nc1ccc(S(=O)(=O)Nc2cccc(O)c2)cc1 | inactive |
| Cc1cc(NS(=O)(=O)c2ccc(NC(=O)Cc3ccc(Cl)c(Cl)c3)cc2)n(C)n1 | inactive |
| Cc1cc(NS(=O)(=O)c2ccc(NC(=O)Cc3ccc(Cl)cc3Cl)cc2)no1 | inactive |
| Cc1cc(NS(=O)(=O)c2ccc(NC(=O)Cc3ccc(Cl)c(Cl)c3)cc2)on1 | inactive |
| Cc1cc(NS(=O)(=O)c2ccc(NC(=O)Cc3ccc(Cl)c(F)c3)cc2)no1 | inactive |
| Cc1cc(NS(=O)(=O)C2CCN(C(=O)Cc3ccc(Cl)c(Cl)c3)CC2)no1 | inactive |
| Cc1cc(NS(=O)(=O)c2ccc(NC(=O)C(C)(C)c3ccc(Cl)c(Cl)c3)cc2)no1 | inactive |
| O=C(Cc1ccc(Cl)c(Cl)c1)Nc1ccc(S(=O)(=O)Nc2ccn[nH]2)cc1 | inactive |
| O=C(Cc1ccc(Cl)c(Cl)c1)Nc1ccc(S(=O)(=O)Nc2ccon2)cc1 | inactive |

| Structure (SMILES) | Potency |
| --- | --- |
| O=C(Cc1ccc(Cl)c(Cl)c1)Nc1ccc(S(=O)(=O)O)cc1 | inactive |
| Cc1cc(NC(=O)c2ccc(NC(=O)Cc3ccc(Cl)c(Cl)c3)cc2)no1 | inactive |
| Cc1cc(NS(=O)(=O)c2ccc(NC(=O)Cc3ccc(Cl)cc3)cc2)no1 | inactive |
| Cc1cc(NC(=O)c2csc(NC(=O)Cc3ccc(Cl)c(Cl)c3)n2)no1 | inactive |
| Cc1cc(NS(=O)(=O)c2ccc(NC(=O)Cc3ccc(C)c(C)c3)cc2)no1 | inactive |
| Cc1cc(NS(=O)(=O)c2ccc(NC(=O)Cc3ccc(Cl)c(C(F)(F)F)c3)cc2)no1 | inactive |
| Cc1cc(NS(=O)(=O)c2ccc(NS(=O)(=O)Cc3ccc(Cl)c(Cl)c3)cc2)no1 | inactive |
| COc1ccc(CC(=O)Nc2ccc(S(=O)(=O)Nc3cc(C)on3)cc2)cc1OC | inactive |
| Cc1cc(NS(=O)(=O)c2ccc(N(C)C(=O)Cc3ccc(Cl)c(Cl)c3)cc2)no1 | inactive |
| Cc1cc(NS(=O)(=O)c2ccc(NC(=O)Cc3ccc(Cl)c(Cl)c3)cc2)no1 | inactive |
| COc1ccc(CC(=O)Nc2ccc(S(=O)(=O)Nc3cc(C)on3)cc2)cc1C | inactive |
| Cc1cc(NS(=O)(=O)c2ccc(NC(=O)Cc3ccc4ccccc4c3)cc2)no1 | inactive |
| O=C(Cc1ccc(Cl)c(Cl)c1)Nc1ccc(S(=O)(=O)Nc2cncnc2)cc1 | inactive |
| O=C(Cc1ccc(Cl)c(Cl)c1)Nc1ccc(S(=O)(=O)Nc2cccc(C(=O)O)c2)cc1 | inactive |
| Cc1cc(NS(=O)(=O)c2ccc(NC(=O)Cc3ccc(C)c(F)c3)cc2)no1 | inactive |
| Cc1cc(NS(=O)(=O)c2ccc(NC(=O)CCc3ccc(Cl)c(Cl)c3)cc2)no1 | inactive |
| Cc1cc(NS(=O)(=O)c2cccc(NC(=O)Cc3ccc(Cl)c(Cl)c3)c2)no1 | inactive |
| Cc1cc(NS(=O)(=O)Cc2ccc(NC(=O)Cc3ccc(Cl)c(Cl)c3)cc2)no1 | inactive |
| O=C(Cc1ccc(Cl)c(Cl)c1)Nc1ccc(S(=O)(=O)Nc2ccccc2)cc1 | inactive |
